Measured values from PubChem BioAssay (NCI).
About 83,000 compounds went through this panel and 20% of them were active in at least one assay; those are over-represented in the sample as a whole.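 Negative percent growth values reflect cell death: -40 means 40% of the cells present at the start died, and -100 means all died.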 The source made the active and inactive calls. How the source made its calls: active means growth percent below 10; inactive means the rest.

How the values were obtained:
Assay in all cases: NCI-60 one-dose screen, 48 h (100 = growth as untreated, 0 = no growth, -100 = all killed)
Details in all cases: 10 µM unless noted
SR leukemia = system: SR leukemia
RPMI-8226 leukemia = system: RPMI-8226 leukemia
OVCAR-8 ovarian = system: OVCAR-8 ovarian
OVCAR-5 ovarian = system: OVCAR-5 ovarian
OVCAR-4 ovarian = system: OVCAR-4 ovarian
SK-OV-3 ovarian = system: SK-OV-3 ovarian
IGROV1 ovarian = system: IGROV1 ovarian
OVCAR-3 ovarian = system: OVCAR-3 ovarian
HS 578T breast = system: HS 578T breast
NCI/ADR-RES ovarian = system: NCI/ADR-RES ovarian

Measured: growth

CCc1nc2c(=O)[nH]cnc2o1
inactive: SR leukemia 92.8% | RPMI-8226 leukemia 109% | OVCAR-8 ovarian 111% | OVCAR-5 ovarian 107% | OVCAR-4 ovarian 96.2% | SK-OV-3 ovarian 110% | IGROV1 ovarian 111% | OVCAR-3 ovarian 111% | HS 578T breast 102% | NCI/ADR-RES ovarian 101%

CC(C)(C)n1cc(-c2ccnc(NCCCNS(=O)(=O)c3ccc(F)cc3)c2)c(-c2cccc(F)c2)n1
inactive: SR leukemia 14.3% | RPMI-8226 leukemia 28.1% | OVCAR-8 ovarian 54.8% | OVCAR-5 ovarian 69% | OVCAR-4 ovarian 79.2% | SK-OV-3 ovarian 75.3% | IGROV1 ovarian 68.6% | OVCAR-3 ovarian 74.8% | HS 578T breast 78.9% | NCI/ADR-RES ovarian 52%

Nc1c(C(=O)Nc2ccncc2)sc2nc3c(cc12)CCCCCC3
inactive: SR leukemia 20.8% | RPMI-8226 leukemia 64.9% | OVCAR-8 ovarian 86.7% | OVCAR-5 ovarian 90.7% | OVCAR-4 ovarian 86.9% | SK-OV-3 ovarian 79.6% | IGROV1 ovarian 103% | OVCAR-3 ovarian 104% | HS 578T breast 83.2% | NCI/ADR-RES ovarian 89%

O=C(NCCCN1CCOCC1)c1cccc(N2C(=O)/C(=C/c3ccc(F)cc3)SC2=S)c1
inactive: SR leukemia 98.9% | RPMI-8226 leukemia 102% | OVCAR-8 ovarian 100% | OVCAR-5 ovarian 104% | OVCAR-4 ovarian 93.8% | SK-OV-3 ovarian 108% | IGROV1 ovarian 90.7% | OVCAR-3 ovarian 99.5% | HS 578T breast 82.2% | NCI/ADR-RES ovarian 98.5%

Cc1ccc(Sc2nnc(/N=C3\C(=O)Nc4ccccc43)s2)cc1
inactive: SR leukemia 91.4% | RPMI-8226 leukemia 94.8% | OVCAR-8 ovarian 101% | OVCAR-5 ovarian 102% | OVCAR-4 ovarian 113% | SK-OV-3 ovarian 110% | IGROV1 ovarian 88.6% | OVCAR-3 ovarian 106% | HS 578T breast 97.5% | NCI/ADR-RES ovarian 101%

CS(=O)(=O)C1=CN(CCO)C(=O)N2CCCN=C12
inactive: SR leukemia 115% | RPMI-8226 leukemia 119% | OVCAR-8 ovarian 108% | OVCAR-5 ovarian 99.4% | OVCAR-4 ovarian 115% | SK-OV-3 ovarian 97.5% | IGROV1 ovarian 102% | OVCAR-3 ovarian 105% | HS 578T breast 97% | NCI/ADR-RES ovarian 106%

C1=C(N2CCCC2)CCC1
inactive: SR leukemia 112% | RPMI-8226 leukemia 95.4% | OVCAR-8 ovarian 104% | OVCAR-5 ovarian 86.2% | OVCAR-4 ovarian 98.8% | SK-OV-3 ovarian 131% | IGROV1 ovarian 108% | OVCAR-3 ovarian 106% | HS 578T breast 102% | NCI/ADR-RES ovarian 104%

CC(C)(C)[Si](C)(C)O[C@H]1C(=O)C=CN2CC=C[C@@H]12
inactive: SR leukemia 81.8% [100 µM] | RPMI-8226 leukemia 115% [100 µM] | OVCAR-8 ovarian 97% [100 µM] | OVCAR-5 ovarian 94.4% [100 µM] | OVCAR-4 ovarian 110% [100 µM] | SK-OV-3 ovarian 101% [100 µM] | IGROV1 ovarian 114% [100 µM] | OVCAR-3 ovarian 103% [100 µM] | HS 578T breast 95.3% [100 µM] | NCI/ADR-RES ovarian 106% [100 µM]

CCN1C(=O)N(CC)C2C1NN=c1s/c(=C\c3cccc([N+](=O)[O-])c3)c(=O)n12 (stereo not given)
inactive: SR leukemia 12.7% | RPMI-8226 leukemia 22.8% | OVCAR-5 ovarian 33% | OVCAR-4 ovarian 51.1% | SK-OV-3 ovarian 38.3% | IGROV1 ovarian 22.6% | HS 578T breast 17.6%
active: OVCAR-8 ovarian 6.8% | OVCAR-3 ovarian 1.4% | NCI/ADR-RES ovarian 9.2%

CCOc1nc(-c2ccccc2)cc2c(O)c(C(=O)NN)[nH]c(=O)c12
inactive: SR leukemia 90.8% | RPMI-8226 leukemia 103% | OVCAR-8 ovarian 109% | OVCAR-5 ovarian 106% | OVCAR-4 ovarian 100% | SK-OV-3 ovarian 113% | IGROV1 ovarian 55.2% | OVCAR-3 ovarian 79% | HS 578T breast 87.6% | NCI/ADR-RES ovarian 87.9%

NC(=O)CCC(C(=O)O)N1C(=O)c2ccc(O)cc2C1=O (stereo not given)
active: SK-OV-3 ovarian -100%
inactive: SR leukemia 139% | RPMI-8226 leukemia 82.1% | OVCAR-8 ovarian 106% | OVCAR-5 ovarian 131% | OVCAR-4 ovarian 123% | IGROV1 ovarian 105% | OVCAR-3 ovarian 97.6% | HS 578T breast 107% | NCI/ADR-RES ovarian 132%

CCCCNC(=O)Oc1ccc(/C(=C(/CC)Cc2ccccc2)c2ccc(OCCN3CCCCCC3)cc2)cc1
inactive: OVCAR-8 ovarian 14% | OVCAR-5 ovarian 73.6% | OVCAR-4 ovarian 32.9% | SK-OV-3 ovarian 82.7% | IGROV1 ovarian 42.3% | OVCAR-3 ovarian 72.2% | HS 578T breast 56.6% | NCI/ADR-RES ovarian 53.8%
active: SR leukemia -24.6% | RPMI-8226 leukemia -27.6%

C=CCn1c(SCC(=O)NCc2cc(C)c(O)c(C)c2)nc2ccc(Cl)cc2c1=O
active: SR leukemia -34.1% | RPMI-8226 leukemia -100%
inactive: OVCAR-8 ovarian 106% | OVCAR-5 ovarian 88.4% | OVCAR-4 ovarian 86.2% | SK-OV-3 ovarian 109% | IGROV1 ovarian 65% | OVCAR-3 ovarian 101% | HS 578T breast 98.7% | NCI/ADR-RES ovarian 97.1%
